Source: the supplement of paper PMC11732987, “Enantioselective OTUD7B fragment discovery through chemoproteomics screening and high-throughput optimisation” (Communications Chemistry, 2025)

Tests used:
Assay in all cases: log2 ratio of Biotin-Ahx-Ub-VS probe labelling (fragment/DMSO); higher = less target engagement (more negative = stronger competition), active = hit call of the paper (q ≤ 0.05, log2 ratio ≤ -1)
Conditions in all cases: compound concentration: 200 uM; treatment time: 3 h
USP9X = USP9X (UniProt Q93008)
Method in brief: (§1)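 HEK293T lysate in Tris/CHAPS/IGEPAL buffer with protease inhibitors (495 µg per sample) was given fragment at 200 µM or vehicle for 3 h, in triplicate. It then received Biotin-Ahx-Ub-VS at 0.5 µM final for 1 h. Labelled DUBs were NeutrAvidin-enriched, digested with LysC and trypsin, and run by diaPASEF LC-MS/MS. Values are average log2 fragment/vehicle ratios by unpaired t-test on global-median-normalised Spectronaut quantities of proteins with ≥2 unique peptides.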

UniProt O00487 = biological target: UniProt O00487
Method in brief: as §1

UniProt O00507 = biological target: UniProt O00507
Method in brief: as §1

UniProt P51784 = biological target: UniProt P51784
Method in brief: as §1

UniProt Q5T2D3 = biological target: T1, UniProt Q5T2D3
T1 sequence (whole entry): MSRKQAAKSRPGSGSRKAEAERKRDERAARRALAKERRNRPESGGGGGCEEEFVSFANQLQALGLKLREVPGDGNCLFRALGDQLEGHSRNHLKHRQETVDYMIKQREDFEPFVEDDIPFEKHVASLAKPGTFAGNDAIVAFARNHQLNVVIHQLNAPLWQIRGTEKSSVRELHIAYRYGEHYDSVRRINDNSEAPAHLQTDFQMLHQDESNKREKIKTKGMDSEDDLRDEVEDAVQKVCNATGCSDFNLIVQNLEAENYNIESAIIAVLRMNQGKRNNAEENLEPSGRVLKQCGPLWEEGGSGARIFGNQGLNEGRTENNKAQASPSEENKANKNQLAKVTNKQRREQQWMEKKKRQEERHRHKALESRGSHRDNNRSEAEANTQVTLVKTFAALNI
Method in brief: as §1

UniProt Q8TE49 = biological target: T2, UniProt Q8TE49
T2 sequence (whole entry): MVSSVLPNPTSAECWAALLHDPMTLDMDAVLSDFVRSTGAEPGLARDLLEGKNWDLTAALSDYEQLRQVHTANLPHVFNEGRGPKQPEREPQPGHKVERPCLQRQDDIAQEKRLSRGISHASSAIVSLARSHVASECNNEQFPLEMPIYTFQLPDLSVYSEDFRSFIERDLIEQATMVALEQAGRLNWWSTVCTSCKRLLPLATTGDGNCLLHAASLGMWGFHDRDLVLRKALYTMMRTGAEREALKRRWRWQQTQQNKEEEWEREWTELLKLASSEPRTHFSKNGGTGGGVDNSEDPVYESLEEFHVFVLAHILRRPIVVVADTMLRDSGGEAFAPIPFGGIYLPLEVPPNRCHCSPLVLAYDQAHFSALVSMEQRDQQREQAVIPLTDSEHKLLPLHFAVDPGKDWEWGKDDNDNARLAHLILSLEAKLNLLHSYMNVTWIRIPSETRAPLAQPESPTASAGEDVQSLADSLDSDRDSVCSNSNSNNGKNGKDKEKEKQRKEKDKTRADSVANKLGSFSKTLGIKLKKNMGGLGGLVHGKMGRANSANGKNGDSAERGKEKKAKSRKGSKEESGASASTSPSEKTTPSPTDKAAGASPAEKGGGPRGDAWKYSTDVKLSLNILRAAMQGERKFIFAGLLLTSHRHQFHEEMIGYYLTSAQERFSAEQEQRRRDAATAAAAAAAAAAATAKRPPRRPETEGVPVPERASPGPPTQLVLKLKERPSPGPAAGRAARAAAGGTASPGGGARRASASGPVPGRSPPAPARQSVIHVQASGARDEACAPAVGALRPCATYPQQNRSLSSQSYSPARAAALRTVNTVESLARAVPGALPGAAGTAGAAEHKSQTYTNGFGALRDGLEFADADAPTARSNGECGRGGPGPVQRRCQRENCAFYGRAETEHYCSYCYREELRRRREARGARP
Method in brief: as §1

UniProt Q9P2H5 = biological target: T3, UniProt Q9P2H5
T3 sequence (whole entry): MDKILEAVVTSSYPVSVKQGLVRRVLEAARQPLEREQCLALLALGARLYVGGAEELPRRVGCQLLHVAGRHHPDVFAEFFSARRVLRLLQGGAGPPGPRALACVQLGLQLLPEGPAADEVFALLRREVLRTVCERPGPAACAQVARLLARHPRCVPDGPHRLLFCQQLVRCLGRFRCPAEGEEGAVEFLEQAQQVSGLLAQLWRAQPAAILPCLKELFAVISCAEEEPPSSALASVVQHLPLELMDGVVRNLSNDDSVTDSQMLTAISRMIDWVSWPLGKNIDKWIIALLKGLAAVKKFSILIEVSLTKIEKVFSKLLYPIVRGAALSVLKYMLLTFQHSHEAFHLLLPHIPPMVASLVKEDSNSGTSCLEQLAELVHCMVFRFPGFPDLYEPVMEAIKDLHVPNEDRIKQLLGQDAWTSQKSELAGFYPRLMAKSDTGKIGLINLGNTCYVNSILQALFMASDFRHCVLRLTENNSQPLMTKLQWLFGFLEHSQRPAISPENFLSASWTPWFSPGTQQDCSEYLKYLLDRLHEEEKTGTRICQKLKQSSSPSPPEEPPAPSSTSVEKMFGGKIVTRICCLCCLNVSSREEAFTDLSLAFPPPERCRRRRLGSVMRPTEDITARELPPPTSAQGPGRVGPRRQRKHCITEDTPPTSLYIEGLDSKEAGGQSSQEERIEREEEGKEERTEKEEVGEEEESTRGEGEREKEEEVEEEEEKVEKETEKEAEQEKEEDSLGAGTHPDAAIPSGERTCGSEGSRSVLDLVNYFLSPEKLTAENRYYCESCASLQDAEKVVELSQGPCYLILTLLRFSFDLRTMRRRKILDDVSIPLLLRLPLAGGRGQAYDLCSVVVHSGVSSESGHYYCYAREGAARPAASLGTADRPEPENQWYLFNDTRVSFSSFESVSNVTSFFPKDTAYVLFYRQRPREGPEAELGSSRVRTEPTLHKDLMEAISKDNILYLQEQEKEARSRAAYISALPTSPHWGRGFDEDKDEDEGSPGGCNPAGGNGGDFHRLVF
Method in brief: as §1

UniProt Q9UGI0 = biological target: T4, UniProt Q9UGI0
T4 sequence (whole entry): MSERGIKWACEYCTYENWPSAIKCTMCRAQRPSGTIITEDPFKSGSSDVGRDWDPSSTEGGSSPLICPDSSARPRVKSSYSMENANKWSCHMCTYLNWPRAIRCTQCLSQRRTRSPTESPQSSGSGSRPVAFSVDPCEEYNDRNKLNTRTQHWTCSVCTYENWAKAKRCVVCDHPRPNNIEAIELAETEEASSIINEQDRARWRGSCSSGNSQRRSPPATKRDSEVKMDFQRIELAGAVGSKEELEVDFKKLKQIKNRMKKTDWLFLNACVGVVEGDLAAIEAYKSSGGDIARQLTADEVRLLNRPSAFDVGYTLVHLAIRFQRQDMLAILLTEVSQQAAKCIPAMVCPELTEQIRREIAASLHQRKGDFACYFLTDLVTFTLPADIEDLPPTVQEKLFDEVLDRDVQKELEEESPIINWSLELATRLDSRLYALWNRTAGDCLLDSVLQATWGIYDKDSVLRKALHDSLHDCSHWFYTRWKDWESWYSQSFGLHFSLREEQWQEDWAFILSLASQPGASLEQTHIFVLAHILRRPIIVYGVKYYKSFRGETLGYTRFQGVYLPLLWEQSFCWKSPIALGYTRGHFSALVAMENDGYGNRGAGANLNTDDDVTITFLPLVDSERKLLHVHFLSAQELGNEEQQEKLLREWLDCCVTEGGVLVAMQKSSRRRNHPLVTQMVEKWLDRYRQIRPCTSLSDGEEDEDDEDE
Method in brief: as §1

YOD1 = biological target: T5, YOD1 (UniProt Q5VVQ6)
T5 sequence (whole entry): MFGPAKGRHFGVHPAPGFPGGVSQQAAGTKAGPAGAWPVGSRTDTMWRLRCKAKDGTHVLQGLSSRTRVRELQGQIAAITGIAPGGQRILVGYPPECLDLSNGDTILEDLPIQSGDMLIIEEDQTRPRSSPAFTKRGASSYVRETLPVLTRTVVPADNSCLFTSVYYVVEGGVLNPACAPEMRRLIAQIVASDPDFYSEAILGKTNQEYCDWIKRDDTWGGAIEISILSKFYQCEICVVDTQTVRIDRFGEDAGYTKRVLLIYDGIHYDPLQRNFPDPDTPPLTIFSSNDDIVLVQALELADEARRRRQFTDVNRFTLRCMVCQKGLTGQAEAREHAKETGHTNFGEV
Method in brief: as §1

Measured: log2 ratio of Biotin-Ahx-Ub-VS probe labelling

Sequence of UniProt P51784 (P51784 whole entry): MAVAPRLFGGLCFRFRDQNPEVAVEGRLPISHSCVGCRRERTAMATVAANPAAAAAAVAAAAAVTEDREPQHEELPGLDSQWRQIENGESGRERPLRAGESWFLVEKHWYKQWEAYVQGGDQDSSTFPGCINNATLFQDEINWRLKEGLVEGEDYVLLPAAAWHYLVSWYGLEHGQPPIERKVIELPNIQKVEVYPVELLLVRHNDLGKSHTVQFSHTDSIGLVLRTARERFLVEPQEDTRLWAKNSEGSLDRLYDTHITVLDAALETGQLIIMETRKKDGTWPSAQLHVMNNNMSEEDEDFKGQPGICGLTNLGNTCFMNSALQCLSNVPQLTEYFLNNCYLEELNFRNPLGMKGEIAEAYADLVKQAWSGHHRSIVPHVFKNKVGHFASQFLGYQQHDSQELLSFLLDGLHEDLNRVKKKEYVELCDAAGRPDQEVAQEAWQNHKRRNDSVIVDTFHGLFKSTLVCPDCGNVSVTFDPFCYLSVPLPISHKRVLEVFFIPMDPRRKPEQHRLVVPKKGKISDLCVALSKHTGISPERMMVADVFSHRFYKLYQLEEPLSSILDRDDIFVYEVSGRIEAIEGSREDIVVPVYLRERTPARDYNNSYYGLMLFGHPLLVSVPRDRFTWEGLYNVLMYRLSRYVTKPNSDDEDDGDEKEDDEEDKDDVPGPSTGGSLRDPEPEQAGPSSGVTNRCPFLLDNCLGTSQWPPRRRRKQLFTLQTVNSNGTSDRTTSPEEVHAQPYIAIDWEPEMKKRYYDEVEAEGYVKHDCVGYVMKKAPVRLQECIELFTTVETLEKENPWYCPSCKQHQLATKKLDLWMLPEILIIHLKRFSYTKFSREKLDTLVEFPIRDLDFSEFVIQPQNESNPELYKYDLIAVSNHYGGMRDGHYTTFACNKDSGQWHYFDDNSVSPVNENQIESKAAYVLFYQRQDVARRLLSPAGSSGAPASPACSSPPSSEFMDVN
Sequence of UniProt O00507 (O00507 whole entry): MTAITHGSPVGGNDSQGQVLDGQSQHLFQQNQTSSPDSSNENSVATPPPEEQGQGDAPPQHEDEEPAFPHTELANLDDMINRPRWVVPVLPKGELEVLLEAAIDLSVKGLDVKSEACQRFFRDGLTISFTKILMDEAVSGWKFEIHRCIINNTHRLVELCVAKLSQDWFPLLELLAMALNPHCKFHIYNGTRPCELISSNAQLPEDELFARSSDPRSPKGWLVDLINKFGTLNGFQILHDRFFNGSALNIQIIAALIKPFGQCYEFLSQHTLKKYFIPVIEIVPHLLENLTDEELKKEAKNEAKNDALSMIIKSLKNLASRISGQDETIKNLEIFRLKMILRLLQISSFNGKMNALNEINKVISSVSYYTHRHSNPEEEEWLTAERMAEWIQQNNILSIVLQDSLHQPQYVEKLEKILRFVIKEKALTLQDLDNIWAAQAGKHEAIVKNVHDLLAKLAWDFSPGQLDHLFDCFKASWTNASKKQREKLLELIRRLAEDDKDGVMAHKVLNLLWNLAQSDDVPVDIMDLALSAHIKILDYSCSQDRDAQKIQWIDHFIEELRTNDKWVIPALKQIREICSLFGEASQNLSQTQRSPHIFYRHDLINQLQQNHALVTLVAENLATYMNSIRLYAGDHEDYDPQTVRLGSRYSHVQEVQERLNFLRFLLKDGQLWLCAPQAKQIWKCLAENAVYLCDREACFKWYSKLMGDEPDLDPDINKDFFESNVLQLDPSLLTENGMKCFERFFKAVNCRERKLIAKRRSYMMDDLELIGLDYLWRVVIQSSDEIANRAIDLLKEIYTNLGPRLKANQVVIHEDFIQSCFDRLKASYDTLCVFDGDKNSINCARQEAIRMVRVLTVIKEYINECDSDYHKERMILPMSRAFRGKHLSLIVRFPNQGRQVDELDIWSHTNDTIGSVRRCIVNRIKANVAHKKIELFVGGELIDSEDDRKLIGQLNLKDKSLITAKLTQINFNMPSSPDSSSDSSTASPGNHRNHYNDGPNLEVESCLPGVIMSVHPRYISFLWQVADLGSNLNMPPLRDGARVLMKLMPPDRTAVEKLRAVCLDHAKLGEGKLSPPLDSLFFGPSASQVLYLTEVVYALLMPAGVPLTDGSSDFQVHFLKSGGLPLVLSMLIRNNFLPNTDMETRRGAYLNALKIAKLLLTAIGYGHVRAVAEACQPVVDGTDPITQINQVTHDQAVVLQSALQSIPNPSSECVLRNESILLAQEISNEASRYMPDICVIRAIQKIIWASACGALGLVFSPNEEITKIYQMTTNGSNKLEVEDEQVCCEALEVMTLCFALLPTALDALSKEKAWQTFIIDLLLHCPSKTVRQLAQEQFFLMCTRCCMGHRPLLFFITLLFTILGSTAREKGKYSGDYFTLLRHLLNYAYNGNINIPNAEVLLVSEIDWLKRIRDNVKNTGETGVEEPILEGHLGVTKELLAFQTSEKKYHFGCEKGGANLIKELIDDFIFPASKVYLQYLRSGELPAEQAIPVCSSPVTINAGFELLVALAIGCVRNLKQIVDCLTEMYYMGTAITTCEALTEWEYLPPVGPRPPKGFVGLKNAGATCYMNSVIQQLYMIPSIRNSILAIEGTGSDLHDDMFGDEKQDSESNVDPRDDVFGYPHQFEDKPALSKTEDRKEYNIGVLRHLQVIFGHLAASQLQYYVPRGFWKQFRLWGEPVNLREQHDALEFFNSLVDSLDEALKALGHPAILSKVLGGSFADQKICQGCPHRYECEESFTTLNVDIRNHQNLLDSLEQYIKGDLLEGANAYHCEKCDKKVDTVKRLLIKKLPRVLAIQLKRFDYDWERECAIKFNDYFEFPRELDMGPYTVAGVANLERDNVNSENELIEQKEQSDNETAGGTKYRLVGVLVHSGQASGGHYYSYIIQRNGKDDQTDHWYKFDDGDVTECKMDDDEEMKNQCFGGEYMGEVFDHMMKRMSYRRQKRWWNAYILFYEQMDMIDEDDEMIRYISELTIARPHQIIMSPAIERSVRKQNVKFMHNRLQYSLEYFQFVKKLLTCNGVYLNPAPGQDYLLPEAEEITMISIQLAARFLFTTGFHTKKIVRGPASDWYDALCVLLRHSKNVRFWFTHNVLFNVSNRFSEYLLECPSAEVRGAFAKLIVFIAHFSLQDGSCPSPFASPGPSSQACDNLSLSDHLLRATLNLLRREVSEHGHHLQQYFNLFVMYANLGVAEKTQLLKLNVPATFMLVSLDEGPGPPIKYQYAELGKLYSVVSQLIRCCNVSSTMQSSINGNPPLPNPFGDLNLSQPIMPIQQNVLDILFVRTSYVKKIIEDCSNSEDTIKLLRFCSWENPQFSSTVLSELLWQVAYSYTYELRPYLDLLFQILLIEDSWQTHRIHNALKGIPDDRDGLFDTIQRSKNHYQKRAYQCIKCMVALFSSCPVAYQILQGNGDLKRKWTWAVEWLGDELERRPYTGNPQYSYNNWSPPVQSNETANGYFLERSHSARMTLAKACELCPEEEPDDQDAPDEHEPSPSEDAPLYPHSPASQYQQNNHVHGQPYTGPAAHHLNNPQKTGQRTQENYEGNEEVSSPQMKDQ
Sequence of UniProt O00487 (O00487 whole entry): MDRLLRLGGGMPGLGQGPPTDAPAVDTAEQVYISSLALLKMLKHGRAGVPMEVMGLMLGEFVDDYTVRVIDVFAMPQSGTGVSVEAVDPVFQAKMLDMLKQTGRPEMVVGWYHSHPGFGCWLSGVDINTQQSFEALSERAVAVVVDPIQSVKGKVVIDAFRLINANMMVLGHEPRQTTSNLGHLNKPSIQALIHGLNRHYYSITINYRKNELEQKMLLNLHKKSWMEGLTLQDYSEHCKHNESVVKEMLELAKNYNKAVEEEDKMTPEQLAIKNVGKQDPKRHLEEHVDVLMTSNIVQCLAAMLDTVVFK

Cc1ccc(CC(NC(=O)CCl)c2ccccn2)cc1.Cl (centres undefined)
inactive: USP9X 0.139 | UniProt O00487 0.244 | UniProt O00507 -0.0403 | UniProt P51784 0.188 | UniProt Q5T2D3 0.254 | UniProt Q8TE49 0.237 | UniProt Q9P2H5 -0.00516 | UniProt Q9UGI0 -0.0851 | YOD1 0.248
